Smad3 inh: Smad3 (human) transcription factor binding inhibition; TR-FRET Smad3/Dy647-FoxH1 peptide binding, europium anti-His; inhibition, % at 25 µM; 88,000 compounds, 0.29% hits; AID 630;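 active = compounds that reduce the energy-transfer binding signal between the protein and its labelled peptide by more than half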;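 note: 0% = Smad3 plus labelled peptide maximal FRET and 100% = peptide-only background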
Target sequence (P84022 whole entry, looked up): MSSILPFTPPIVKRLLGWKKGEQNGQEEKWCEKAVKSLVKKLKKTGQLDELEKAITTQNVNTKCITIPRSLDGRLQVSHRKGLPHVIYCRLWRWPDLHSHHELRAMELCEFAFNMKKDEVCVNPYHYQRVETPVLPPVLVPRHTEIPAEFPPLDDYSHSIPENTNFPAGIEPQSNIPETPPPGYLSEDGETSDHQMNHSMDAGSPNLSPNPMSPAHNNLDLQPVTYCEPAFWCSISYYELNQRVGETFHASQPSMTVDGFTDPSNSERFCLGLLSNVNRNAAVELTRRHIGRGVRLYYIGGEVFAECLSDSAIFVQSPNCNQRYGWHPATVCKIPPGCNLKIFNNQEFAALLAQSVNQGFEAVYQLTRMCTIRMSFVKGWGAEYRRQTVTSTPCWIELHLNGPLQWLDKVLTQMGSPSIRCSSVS
FAK inh: blocks human focal adhesion kinase activity. 97,000 compounds, 0.84% hits. inhibition, %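 (tested at 7 µM)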. Q05397. biochemical FAK kinase activity assay. AID 727; in the data active = inhibition above about 19%;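 note: 0% = DMSO and 100% = reference compound high control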
ERb coact inh: ER-beta (human) coactivator binding inhibition; AID 633; 86,000 compounds, 1.3% hits; Q92731; TR-FRET ER-beta LBD / SRC1-Cy5 peptide binding; receptor agonist-loaded with 1 µM estradiol; inhibition, % at 25.6 µM;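 active = compounds whose percent inhibition of the receptor-coactivator binding signal exceeds about 50% in the single-dose screen, limit read from the data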;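 note: 0% = receptor plus peptide wells without compound and 100% = peptide-only wells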
ERa coact inh: blocks coactivator binding to human estrogen receptor alpha | TR-FRET ER-alpha LBD / SRC-1 peptide, estradiol-bound | P03372 | inhibition, % at 25.6 µM | 86,000 compounds, 1.7% hits; in the data active = inhibition above about 50%;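 note: 0% = receptor plus peptide control and 100% = peptide only without receptor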
ERa SRC1 pot: ER-alpha (human) coactivator binding potentiation; TR-FRET ERalpha-LBD/SRC-Cy5 coactivator binding, 2 h; 100 = basal binding, no effect; P03372; coactivator binding (% of control), % at 25.6 µM; 86,000 compounds, 1.3% hits; in the data active = activity above about 200%;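 note: binding measured in presence of low estradiol as agonist stimulus; 0% = peptide alone without receptor and 100% = receptor with peptide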
The depositor's hits bear a star; nt = no result given; + = active, no number; [ ] = dose if it differs, or a comment. Most compounds without a hit are left out; they make up all but 3.3% or so of the library.

SMILES | Smad3 inh | FAK inh | ERb coact inh | ERa coact inh | ERa SRC1 pot
COc1ccccc1OCC(=O)Nc1nc(-c2ccc(S(=O)(=O)N3CCOCC3)cc2)cs1 | -13 | 0 | 15 | 27 | 217*[fluorescence artefact?]
CC1=NCC[N@@+]1(CCc1ccccc1)Cc1ccccc1 | 9 | nt | nt | nt | nt
CC12CCC(=O)N1C(C(=O)Nc1cccc3ccccc13)CS2 (stereo not given) | 6 | nt | 2 | -5 | 123
COc1cc(C2CC(=O)N3CN(c4ccccc4C)CSC3=C2C#N)cc(OC)c1OC (stereo not given) | 14 | -1 | 5 | 9 | 253*[fluorescence artefact?]
COc1cc(C(=O)OCC(=O)Nc2c(F)c(F)c(F)c(F)c2F)cc(OC)c1OC | -3 | -1 | 37 | 58* | 95
Cc1cc(NC(=O)CSc2nc(C(C)C)nc3sc4c(c23)CCCC4)no1 | 9 | 2 | 18 | 0 | 206*[fluorescence artefact?]
Cn1c(SCC(=O)Nc2sc3c(c2C#N)CCC3)nnc1C1COc2ccccc2O1 (stereo not given) | -5 | 2 | 41 | 66*[fluorescence artefact?] | 69
COC(=O)c1sc(NC(C)=O)c(C(=O)OC)c1C | 4 | -4 | 5 | 0 | 121
CC(=O)C1=C(C)NC(SCC(=O)c2ccc(-c3ccccc3)cc2)=C(C#N)C1c1cccnc1 (stereo not given) | -7 | 1 | 29 | 38 | 355*[fluorescence artefact?]
Cc1cc2c(cc1C)NC(c1cccnc1)C1=C(CC(C)(C)CC1=O)N2 (stereo not given) | 4 | -1 | -5 | 1 | 105
N=c1c(C(=O)NCc2ccco2)cc2c(=O)n3ccccc3nc2n1Cc1ccc(Cl)cc1 | 11 | 3 | 58*[fluorescence artefact?] | 80*[fluorescence artefact?] | 75
O=C(Nc1ccc(Cc2ccncc2)cc1)C1CCC(N2C(=O)C3CC=CCC3C2=O)CC1 (stereo not given) | 56* | 1 | 53* | 55* | 64
C/C(=N\O)c1cccc[n+]1Cc1ccccc1 | -5 | nt | nt | nt | nt
C[N+](C)(C)CC(=O)N/N=C/c1c(O)ccc2ccccc12 | 12 | nt | nt | nt | nt
Cc1ccc([C@@H](O)c2cnc(C)n2Cc2ccccc2)cc1 | 9 | nt | nt | nt | nt
Cc1nc2ccc3nc(NC(=O)C4COc5ccccc5O4)sc3c2s1 (stereo not given) | -8 | nt | 15 | 5 | 279*
O=C(CCN1CCCCC1)c1csc2ccccc12 | 5 | nt | nt | nt | nt
CN(C)CCC(=O)[C@]1(O)CC[C@@H]2[C@H]3CC=C4C[C@@H](O)CC[C@]4(C)[C@@H]3CC[C@]21C | 7 | nt | nt | nt | nt
Cc1ccc(S(=O)(=O)N=Nc2c(O)[nH]c3cc(O)c(C(=O)O)cc23)cc1 | 16 | nt | nt | nt | nt
CCC(C)NC(=O)C1CCCN(C(=O)Nc2ccc(F)cc2)C1 (stereo not given) | -8 | nt | -12 | -9 | 295*
Cc1cc(=O)oc2cc(OCC(=O)Nc3nnc(CC(C)C)s3)ccc12 | 2 | 1 | 4 | 1 | 119
O=C1c2ccccc2C(=O)N1CCC1=CCCCC1 | -2 | 0 | -4 | -3 | 114
Cc1cc(NC(=O)CSc2nc3c(c(=O)n2-c2ccc(Br)cc2)SCC3)no1 | -71 | 0 | 29 | 60*[fluorescence artefact?] | 126
NC(N)=N[C@H](CC(=O)O)c1ccccc1 | 0 | nt | nt | nt | nt
c1cncc(CNCc2cccnc2)c1 | -7 | nt | nt | nt | nt
SMILES | Smad3 inh | FAK inh | ERb coact inh | ERa coact inh | ERa SRC1 pot
Cc1ccc(C)c2[nH]c(=O)c(C(c3nnnn3Cc3ccco3)N3CCc4ccccc4C3)cc12 (stereo not given) | 5 | 2 | 31 | 19 | 220*[fluorescence artefact?]
c1cncc(-c2cccnc2)c1 | -11 | -1 | 14 | 24 | 93
NCc1ccc(C(=O)O)cc1 | 7 | nt | nt | nt | nt
C=C[C@]1(C)C[C@H](OC(=O)CO)[C@]2(C)C3C(=O)CC[C@]3(CC[C@H]2C)[C@H](C)[C@H]1O (stereo not given in full) | 9 | nt | nt | nt | nt
NS(=O)(=O)c1ccc(N=Nc2nc3[nH]c(=O)[nH]c(=O)c3[nH]2)cc1 | 3 | nt | nt | nt | nt
CSc1nnc(-c2ccc(NC(=O)CCc3ccccc3)cc2)n1C | 7 | -6 | -8 | 1 | 105
C=CCn1c(=O)c(C(=O)Nc2cccnc2)c(O)c2ccccc21 | 29 | 23* | 21 | 43 | 132
O=C(c1sc2ccccc2c1Cl)N(Cc1cccs1)C1CCS(=O)(=O)C1 (stereo not given) | -13 | -4 | 4 | 58*[fluorescence artefact?] | 89
CCOC(=O)c1c(NC(=O)c2cccs2)sc2c1CCC2 | -1 | nt | 15 | 16 | 263*[fluorescence artefact?]
CCCN1C2=C(C(=O)CCC2)C(c2ccc(F)cc2)C2=C1c1ccccc1C2=O (stereo not given) | 1 | 1 | -28 | -30 | 93
COc1ccc(NC(=O)Cn2nnc(-c3ccccc3NC(=O)c3ccco3)n2)cc1 | -6 | 4 | 52*[fluorescence artefact?] | 28 | 149
Oc1cc(O)c2c(c1)O[C@@H](c1ccc(O)c(O)c1)[C@H](O[C@@]1(c3cc(O)c(O)c(O)c3)Oc3cc(O)cc(O)c3[C@H](O)[C@H]1O)C2 | 12 | nt | nt | nt | nt
NCCOC[C@H](N)C(=O)O | 3 | nt | nt | nt | nt
N#Cc1ccc(-c2ccc3c(c2)OCO3)nc1SCC(=O)OCc1ccccc1 | -15 | -2 | -5 | 17 | 246*[fluorescence artefact?]
CCC1=NN=C(c2ccc(F)cc2)C(c2c[nH]c3ccccc23)N1O (stereo not given) | 1 | -4 | -9 | 2 | 686*[fluorescence artefact?]
Cc1noc(C)c1COC(=O)c1ccc(-c2nc3ccccc3s2)s1 | 15 | -3 | 42 | 61*[fluorescence artefact?] | 152
COc1ccc2c(c1)c(=O)oc1cc(OCC(=O)NC3CC3)ccc12 | 10 | 3 | 48 | 44 | 196
c1ccc(CCc2cccnc2)nc1 | 10 | nt | nt | nt | nt
O=C(CC1C(=O)NCCN1C(=O)Nc1ccccc1)Nc1ccc2c(c1)OCO2 (stereo not given) | -9 | 0 | 10 | 2 | 99
COc1cc2cc(C(c3nnnn3C3CCCC3)N3CCCCC3)c(=O)[nH]c2cc1OC (stereo not given) | 11 | 0 | 1 | -4 | 119
COc1ccc(-c2ccc(C#N)c(SCC(=O)OCc3ccccc3)n2)cc1OC | 14 | -2 | 43 | -1 | 206*[fluorescence artefact?]
O=C(Nc1c(-c2ccccc2)nc2sccn12)c1ccccc1 | 51* | nt | 71*[fluorescence artefact?] | 72*[fluorescence artefact?] | 71
CCCCCn1c(SCC#N)nc2cc(C(=O)NCC3CCCO3)ccc2c1=O (stereo not given) | 30 | -4 | 47 | 56*[fluorescence artefact?] | 248*[fluorescence artefact?]
CCN(CC(=O)O)C(=O)c1cccnc1 | -5 | nt | nt | nt | nt
CCS(=O)(=O)n1nc(-c2ccc(Cl)cc2)nc1SC | 4 | 4 | 1 | 3 | 104
COc1ccc(NC(=O)c2sc3cc(C(F)(F)F)cnc3c2-c2cccs2)cc1 | 26 | -31 | 27 | 34 | 233*[fluorescence artefact?]
COc1ccc(-c2nn(C)c(=O)c3ccccc23)cc1NC(=O)Cn1nc(-c2ccccc2)c2ccccc2c1=O | -17 | -3 | 2 | 13 | 290*[fluorescence artefact?]
